DT40 TDP1 CPT: qHTS for Inhibitors of human tyrosyl-DNA phosphodiesterase 1 (TDP1): qHTS in cells in presence of CPT. chicken DT40 Tdp1-/-;hTDP1 cells + 20 nM CPT, ATP luminescence, 48 h. Potency, µM (highest dose often 46.2 µM), for the others: top-dose activity change, negative = growth inhibition, actives largely listed as inhibitors. 12% of 420,000 active; note: % is set by controls: 0 for no effect and ±100 for the full control effect; nearly all actives have a fitted effect of over 55% in size
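Chicken DT40 Tdp1-/- cells complemented with human TDP1, 400 cells/well, exposed to compounds plus 20 nM camptothecin for at least 48 h at 37 C; viability read as ATP content by CellTiter-Glo luminescence.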
DT40 TDP1 no CPT: qHTS for Inhibitors of human tyrosyl-DNA phosphodiesterase 1 (TDP1): qHTS in cells in absence of CPT; DT40 Tdp1-/- hTDP1 cells, no CPT, ATP luminescence, 48 h; Potency, µM (highest dose often 46.2 µM), without a hit: at the top dose activity change, negative = growth inhibition, actives largely listed as inhibitors; 15% of 420,000 active; AID 686978, 2013; note: % is set by controls: 0 for no effect and ±100 for the full control effect; nearly all actives have a fitted effect of over 55% in size
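Growth kinetics read by CellTiter-Glo luminescence after ≥48 hr at 37 °C. Cells: DT40 Tdp1-/- stably carrying human TDP1, 400 per well, compound exposure in the absence of CPT (DMSO vehicle).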
HepG2 tox: qHTS for Inhibitors of TGF-b: Cytotox Counterscreen; 0.76% of 410,000 active; AID 588856, 2011; Potency, µM (highest dose often 46.1 µM), without a hit: at the top dose activity change, negative = cytotoxicity, actives largely listed as cytotoxic; HepG2 CAGA-GFP viability, ATP luminescence, 18 h
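HepG2 CAGA-GFP cells (1000/well, DMEM with 1% FBS) received compound, then TGF-beta at 500 pg/mL final, and were incubated 18 hours at 37 degrees C. Viability was read by CellTiter-Glo luminescence. Media-only wells were set as complete cell-killing and DMSO as no toxicity.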
ATXN viability: Viability Counterscreen for Primary qHTS for Inhibitors of ATXN expression; S2 cells (HEK-293 line with an ATXN2-luciferase reporter) viability, CellTiter-Fluor protease fluorescence, 24 h; Potency, µM (series often up to 56.7 µM), most hits filed as cytotoxic; 0.49% of 400,000 active; AID 651635, 2014; note: nearly all actives have a fitted effect of over 40% in size
TGFb SMAD3 inh: qHTS for Inhibitors of TGF-b | Potency, µM (series often up to 46.1 µM), for inactives: at the highest dose activity, negative = inhibition, usual class: inhibitors | 1.2% of 410,000 active | HepG2 CAGA-GFP TGF-b/SMAD3 reporter, GFP fluorescence, 18 h; TGF-beta stimulated, 500 pg/mL final; note: % is set by controls: 0 for no effect and ±100 for the full control effect; nearly all actives have a fitted effect of over 65% in size
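Cell-based qHTS in HEPG2 carrying a CAGA-GFP Smad reporter; compounds added before 500 pg/mL final TGF-beta, 18 h incubation at 37 degrees C, GFP fluorescence quantified per cell by imaging cytometry.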
ATXN2 expr inh: Primary qHTS for Inhibitors of ATXN expression | HEK-293 ATXN2-luciferase reporter, luminescence, 24 h | Potency, µM (top dose mostly 57 µM), for the others: top-dose activity change, negative = inhibition, actives largely listed as inhibitors | 0.72% of 360,000 active | AID 1745845, 2022; note: % is set by controls: 0 for no effect and ±100 for the full control effect; nearly all actives have a fitted effect of over 55% in size
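qHTS (up to 57 uM final) was run with 24 h compound exposure of reporter cells at 37 °C. Each well was multiplexed: SteadyGlo luminescence measured ATXN2-luciferase expression after a fluorogenic Gly-Phe-AFC viability readout (25 uM final).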
Starred values were filed as active, the others as inactive. An excerpt weighted towards active compounds, which were near 17% of everything screened. Calls come from the whole dose curve; as a rule, active = well fitted curve in the direction sought with a large enough effect; inconclusive = small, poorly fitted or top-dose-only effect, or another doubt; inactive = no such curve, though single readings can be large; an effect the other way counts as inactive or inconclusive. Potency is the fitted concentration of half-maximal effect.

CCOC(=O)Cn1ccc(NC(=O)c2ccc3c(c2)OCO3)n1 was read as DT40 TDP1 CPT inconclusive, DT40 TDP1 no CPT inconclusive, HepG2 tox -27%, ATXN viability inactive and TGFb SMAD3 inh -23%.
For COc1cccc(/C=N/n2nnnc2N)c1O the results were DT40 TDP1 CPT -6%, DT40 TDP1 no CPT -24%, HepG2 tox 23%, ATXN viability inactive, TGFb SMAD3 inh 15% and ATXN2 expr inh 18%.
`COc1ccc(C)cc1NC(=O)CNC(c1ccccc1)c1ccc(C)cc1` (centres undefined) gave DT40 TDP1 CPT 3.3µM*, DT40 TDP1 no CPT 3.3µM*, HepG2 tox -11%, ATXN viability inactive, TGFb SMAD3 inh inconclusive and ATXN2 expr inh 0%.
COc1cccc(-c2nn3c(-c4cc(C)[nH]n4)nnc3s2)c1 was read as DT40 TDP1 CPT 16µM*, DT40 TDP1 no CPT 11µM*, HepG2 tox -5%, ATXN viability inactive, TGFb SMAD3 inh -21% and ATXN2 expr inh -18%.
`CCN(CC(=O)Nc1ccccc1C(F)(F)F)CC(=O)c1[nH]c(C)c(C(C)=O)c1C` gave DT40 TDP1 CPT 23µM*, DT40 TDP1 no CPT 16µM*, HepG2 tox -25%, ATXN viability inconclusive and TGFb SMAD3 inh -16%.
`C[C@@H]1CN([C@H](C)CO)C(=O)CCCn2nncc2CO[C@H]1CN(C)Cc1ccccc1C(F)(F)F` gave DT40 TDP1 CPT 15µM*, DT40 TDP1 no CPT 21µM*, HepG2 tox -33%, ATXN viability inconclusive, TGFb SMAD3 inh -22% and ATXN2 expr inh -29%.
Screening Cc1cc(C)cc(NC(=O)N2CCC(N3CCCCC3)CC2)c1 returned DT40 TDP1 CPT -6%, DT40 TDP1 no CPT -10%, HepG2 tox -16%, ATXN viability inactive, TGFb SMAD3 inh -6% and ATXN2 expr inh -3%.
`CCOc1ccc(NC(=O)c2cc(S(=O)(=O)N3CCc4ccccc43)ccc2F)cc1` gave DT40 TDP1 CPT 8.2µM*, DT40 TDP1 no CPT 9.2µM*, HepG2 tox -11% and TGFb SMAD3 inh -14%.
`C=CCCN(C(C(=O)OC)C(C)C)S(=O)(=O)c1ccccc1Br` (centres undefined) gave DT40 TDP1 CPT inconclusive, DT40 TDP1 no CPT inconclusive, HepG2 tox -16%, ATXN viability inactive, TGFb SMAD3 inh -20% and ATXN2 expr inh -5%.
CCOc1ccccc1C(=O)NC1CCN(Cc2ccccc2)CC1 was read as DT40 TDP1 CPT 1%, DT40 TDP1 no CPT -5%, HepG2 tox -27%, ATXN viability inactive, TGFb SMAD3 inh 17% and ATXN2 expr inh -26%.
For Cc1ccc(NC(=O)CSc2ccc3nnc(CCNC(=O)c4ccccc4)n3n2)c(C)c1 the results were DT40 TDP1 CPT -2%, DT40 TDP1 no CPT -19%, HepG2 tox 27%, ATXN viability inactive, TGFb SMAD3 inh 7% and ATXN2 expr inh -13%.
Screening CCOC(=O)c1cc(C(=O)OCC)c2ccccn2c1=O returned DT40 TDP1 CPT inconclusive, DT40 TDP1 no CPT 18µM*, HepG2 tox 4%, TGFb SMAD3 inh 2% and ATXN2 expr inh 7%.
For COc1ccc(Cc2c(C3CCCCC3)nc3cc(C)c(Br)c(C)n23)c(C)c1 the results were DT40 TDP1 CPT -5%, DT40 TDP1 no CPT inconclusive, ATXN viability inactive and ATXN2 expr inh 4%.
Screening COc1cccc(-c2sc3ccc(OC)cc3c2-c2cc(F)cc(OC)c2)c1 returned DT40 TDP1 CPT -12%, DT40 TDP1 no CPT -27%, HepG2 tox -24%, ATXN viability inactive, TGFb SMAD3 inh inconclusive and ATXN2 expr inh 1%.
Screening O=C(CCC1N=C2c3ccccc3N=C(SCc3ccccc3Cl)N2C1=O)NCc1cccs1 (centres undefined) returned DT40 TDP1 CPT inconclusive, DT40 TDP1 no CPT 21µM*, HepG2 tox 1% and TGFb SMAD3 inh 12%.
Screening CCc1ccc(C2=NN(c3ccc(S(N)(=O)=O)cc3)C(c3ccc(F)cc3)C2)cc1 (centres undefined) returned DT40 TDP1 CPT 18µM*, DT40 TDP1 no CPT inconclusive, HepG2 tox -109%, ATXN viability inconclusive, TGFb SMAD3 inh inconclusive and ATXN2 expr inh inconclusive.
`Cc1cccc(NC(=O)Nc2ccc(Oc3c(F)c(F)c(F)c(F)c3F)cc2)c1` gave DT40 TDP1 CPT -25%, DT40 TDP1 no CPT -5%, HepG2 tox -2%, ATXN viability inactive, TGFb SMAD3 inh -32% and ATXN2 expr inh 3%.
For O=C(NCc1ccccc1)C1=C[C@@H](c2ccc(C(F)(F)F)cc2)C[C@@H](OCCCCO)O1 the results were DT40 TDP1 CPT inconclusive, DT40 TDP1 no CPT 26µM*, HepG2 tox -18%, ATXN viability inconclusive, TGFb SMAD3 inh inconclusive and ATXN2 expr inh inconclusive.
For Nc1nnc(-c2ccc([N+](=O)[O-])o2)s1 the results were DT40 TDP1 CPT 18µM*, DT40 TDP1 no CPT 9.2µM*, HepG2 tox -99%, ATXN viability inconclusive, TGFb SMAD3 inh inconclusive and ATXN2 expr inh -39%.
Screening CC12CC3CC(C)(C1)CC(C(O)CN1CCOCC1)(C3)C2 (centres undefined) returned DT40 TDP1 CPT 0%, DT40 TDP1 no CPT 2%, HepG2 tox 2%, ATXN viability inactive, TGFb SMAD3 inh -15% and ATXN2 expr inh -12%.
`COc1ccc(-c2nnc(SCC(=O)Nc3ccc4c(c3)OCCO4)n2N)cc1OC` gave DT40 TDP1 CPT -4%, DT40 TDP1 no CPT -3%, HepG2 tox 0%, ATXN viability inactive, TGFb SMAD3 inh -5% and ATXN2 expr inh 14%.
Screening COc1ccccc1CNc1cc(-c2ccccc2)nc2nncn12 returned DT40 TDP1 CPT 23µM*, DT40 TDP1 no CPT 16µM*, HepG2 tox -51%, ATXN viability inconclusive, TGFb SMAD3 inh inconclusive and ATXN2 expr inh inconclusive.
